Measurements: ChEMBL document CHEMBL4513216, “Probing the Open Global Health Chemical Diversity Library for Multistage-Active Starting Points for Next-Generation Antimalarials” (ACS Infect Dis, 2020)
Out of some 65,000 compounds screened, about 2,100 (3.2%) showed an effect of 50% or more. The median lay at about -52%. Shown is part of a subset that was picked to be rich in strong results.

The molecules below were run on Plasmodium falciparum (assay: Screen against P. falciparum Asexual Blood Stage (ABS), at 5uM). Details: tested at 5 uM.
Assay type: functional, Dd2

SMILES	INHIBITION [%]
Clc1cc(Cl)cc(OCCN2CCC(n3cncn3)CC2)c1	33.8
O=C1CC2(CCCNC2)C(=O)N1Cc1ccc(Cl)cc1 (centres undefined)	51.8
CN(Cc1ccccc1-n1cccn1)c1nc(N)nc2c1CCNCC2	-13.4
Cc1ccc(N(CCC#N)C(=O)CN2CCCC2c2cccs2)cc1 (centres undefined)	13.3
CC1=N[C@@]2(CC[C@@H]3CN(C(=O)NCc4cccc(F)c4)C[C@@H]32)C(=O)N1	-94.6
CNc1cncc(C2CCCN2Cc2ccn(C)n2)n1 (centres undefined)	-1.9
CS(=O)(=O)N1CCCC1CS(=O)(=O)c1ccccc1 (centres undefined)	-100
CC(C)c1noc(CN2CCN(C(=O)c3cccnc3O)CC2)n1	-63.3
CCN1CCN(C2CCN(Cc3ncc(C(C)(C)C)o3)CC2)C1=O	53.1
CC(C)NCc1cccnc1N1CCN(c2ccccn2)CC1	3.69
CC1CCN(CCNC(=O)c2ccn(-c3ccc(F)cc3)n2)CC1	60.9
CNc1cc2c(nn1)CCN(C(=O)c1cc(C)n(C3CC3)c1C)C2	-66.6
O=C1NCC2(CCCN(Cc3ccccc3OCCO)C2)O1 (centres undefined)	-55.2
NC(=O)[C@@H]1CCCN1C(=O)c1cn(C/C=C/c2ccccc2)nn1	-88.2
COc1ccc(F)c(CN2CCCC(O)(CNCC(C)(C)C)C2=O)c1 (centres undefined)	50.2
Cn1cc(NC(=O)Cn2cc(-c3ccccc3)ncc2=O)cn1	-15.3
COc1ccc(CN)c(OC(F)F)c1	-30
CO[C@@H]1CCN(S(=O)(=O)c2cccs2)[C@H]1Cc1cccnc1	-8.97
CN(Cc1cn2ccccc2c1C#N)C1CCCN(c2cccnn2)C1 (centres undefined)	-92.9
Cc1cc(F)ccc1S(=O)(=O)N1CCN(C)c2ccncc21	22.6
Cc1cc(N2CCCN(c3nc(C)nc(C)c3C)CC2)ccn1	58
O=C(C1CCCN(Cc2ccccc2)C1)N1CCc2sccc2C1 (centres undefined)	12.7
Cc1cc2ccccc2n1CCC(=O)NCc1ncc[nH]1	-0.748
OCC1CCCCN1CCn1ccnc1-c1nc2ccccc2[nH]1 (centres undefined)	13.2
